# PubChem BioAssay (NCI)
# About 83,000 compounds went through this panel and 20% of them were active in at least one assay; those are over-represented in the sample as a whole.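 Cells were grown in 96-well plates and exposed to the test compound at a single concentration for 48 hours; results are reported as percent growth, with values below 10 considered active.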 Values without a mark were called inactive. Active and inactive are the calls of the source.
# System: TK-10 renal
# Assay: NCI-60 one-dose screen, 48 h (100 = growth as untreated, 0 = no growth, -100 = all killed)
# Conditions: 10 µM unless noted
# Procedure: Growth inhibition of the TK-10 human tumor cell line is measured as a screen for anti-cancer activity. Cells are grown in 96 well plates and exposed to the test compound for 48 hours. Compounds are tested at a single concentration, which is 10^-5 M for most compounds. The reported endpoint is percent growth (GI% or GIPRCNT), where numbers from 0 - 100% represent growth inhibition, and numbers from -100% - 0 represent cell death. For example, a value of 40 represents 60% growth inhibition. A value of 0 means no net growth occurred over the course of the experiment. A value of -40 indicates 40% of cells at the beginning of the experiment died by the end of the experiment. A value of -100 means all cells are dead at the end of the experiment.
# NCI-60 Human Tumor Cell Lines Screen was performed using the standard one-dose NCI protocol, which is described in more detail at https://dtp.cancer.gov/discovery_development/nci-60/default.htm.
# Compounds with GIPRCNT values below 10 were considered active. Activity score was based on GIPRCNT using the following formula: […]
# Score is 0 for GIPRCNT values of 100 or above, 50 for GIPRCNT values of 0, and 100 for GIPRCNT values of -100.
row,Structure (SMILES),growth
1,COc1ccc(-c2cn(-c3ccc(Cl)cc3)c(SCC(=O)c3ccc([N+](=O)[O-])cc3)n2)cc1,55.9%
2,CC[C@H](Nc1nc(N)nc(C)c1C#N)c1nc2cccc(NCCCCCC(=O)NO)c2c(=O)n1-c1ccccc1,33.2%
3,O=C(NCc1ccc2c(c1)OCO2)NCC1CCCC(CNC(=O)NCc2ccc3c(c2)OCO3)C1 (stereo not given),101%
4,O=C(Nc1ncc(Cc2ccccc2Cl)s1)c1cccs1,88%
5,Cc1cccc(N2CCN(C(=S)c3ccc4c(c3)OCO4)CC2)c1,36.5%
6,CCN=C1C=CC(=C(c2ccc(N(C)C)cc2)c2ccc(N(C)C)cc2)c2ccccc21,-3.47% (active)
7,CCCCCCCCNc1cc2c3c(c1)CCCN3CCC2,41.7%
8,COc1cc(C#Cc2ccc(=O)oc2C#Cc2ccccc2)cc(OC)c1OC,134%
9,CN1CCN(C(=O)c2cc(-c3ccc4ncnc(N5CCc6cc(F)c(Cl)cc65)c4c3)cnc2N)CC1,-14.2% (active)
10,N#Cc1c(Nc2ccc(F)cc2)n[nH]c1-c1cccs1,135%
11,CCCCCCCC/C=C\CCCCCCCCOc1ccc(CC(=O)NCC[N+](C)(C)C)cc1,24.6%
12,COc1ccc(NC(=O)c2ccc(C(=O)Nc3ccc(OC)cc3OC)cc2)c(OC)c1,69.7%
13,COc1ccc(/C(C)=C(\c2ccc(OCCN3CCCCCC3)cc2)c2ccc(OC(=O)c3ccccc3)cc2)cc1,74.5%
14,O=C1/C=C/[C@@H](O)[C@@H]2C[C@@H](O)C[C@H]2/C=C/CCC[C@H](CCOCc2ccccc2)O1,-17.6% (active)
15,COc1cc2oc(-c3cccc(NC(=O)c4ccc5c(c4)OCO5)c3)cc(=O)c2c(OC)c1OC,61.6%
16,COc1ccc2nc3ccccc3c(NCc3ccccc3)c2c1,38.7%
17,COc1ccc(/C=C/C(=O)c2ccc(NC(=O)CSc3nnc(-c4cc(-c5ccccc5)nc5ccccc45)n3-c3ccccc3)cc2)cc1,112%
18,COc1cc(-c2nc3ccc(C)cc3[nH]2)ccc1OCC(=O)N=Nc1c(O)[nH]c2ccc(Cl)cc12,23.4%
19,CCCCN1C(=O)/C(=c2\sc3n(c2=O)NC2C(N=3)N(CC)C(=O)N2CC)c2ccccc21 (stereo not given),83.8%
20,COc1ccc(-c2cc(-c3cc(OC)c(OC)c(OC)c3)c(C#N)c(=O)n2CCCCCC(=O)NO)cc1,106%

row,Structure (SMILES),growth
1,Fc1ccc2c(c1)c(-c1nc(-c3c[nH]c4ncccc34)cs1)cn2CCCN1CCOCC1,66.9%
2,CCCCSCC(=O)c1ccccc1,86.1%
3,O=C1/C(=C/c2ccc(Br)cc2)COc2ccc(O)c(O)c21,4.99% (active)
4,C[C@@H](CO)[C@@H]1CC[C@]2(C(=O)N3CCN(C)CC3)CC[C@]3(C)[C@H](CC[C@@H]4[C@@]5(C)CC[C@H](O)C(C)(C)[C@@H]5CC[C@]43C)[C@@H]12,113%
5,COc1ncc2cc1NS(=O)(=O)c1cccc(c1)C(=O)NCC1=CC=C(S1)c1ncnc3c1SC2=C3C,-6.51% (active)
6,CCOC(=O)c1n[nH]n2c1nc(=O)c1cnn(C)c12,97.6%
7,CCNC(=O)Oc1ccc(/C(=C(/C)Cc2ccc(OC)cc2)c2ccc(OCCN3CCCC3)cc2)cc1,88.1%
8,CCN(CCO)CC(C)Nc1ccc([N+](=O)[O-])c2sc3ccccc3c(=O)c12 (stereo not given),58.8%
9,C#CC#CC#CC#CC#CC#CC#CC#CC[C@H]1OC[C@H](COC(=O)O[C@@H](C(=O)O[C@H]2C[C@@]3(O)[C@@H](OC(=O)c4ccccc4)[C@@H]4[C@]5(OC(C)=O)CO[C@@H]5C[C@H](O)[C@@]4(C)C(=O)[C@H](OC(C)=O)C(=C2C)C3(C)C)[C@@H](NC(=O)c2ccccc2)c2ccccc2)O1,102%
10,COc1ccc(C(c2cc(OC)c(OC)c(OC)c2)N2CCN(Cc3ccccc3)CC2)cc1 (stereo not given),84.8%
11,N#C/C(=C\c1ccc(Br)cc1)c1cc2ccccc2[nH]1,119%
12,Cc1c2ccccc2nc2c1ccc1cccnc12,96.1%
13,CC(/C=C1\SC(=S)N(CC(=O)NC(Cc2c[nH]c3ccccc23)C(=O)O)C1=O)=C\c1ccccc1 (stereo not given),122%
14,CCC/C(=N\NC(N)=O)C(OC)OC,85.3%
15,COc1ccc2c(c1)c(-c1nc(-c3cn(C)c4ncccc34)cs1)cn2CCO,83%
16,C#CCn1cnc2c(Nc3cccc(NC(=O)CCl)c3)ncnc21,76.9%
17,Cc1nn(-c2ccccc2)c(N2CCCCC2)c1/C=N/NC(=O)Cn1c(=O)sc2ccccc21,88.5%
18,Cn1c(=O)c2c(c3ccccc31)OC(N)=C(C#N)C21C(=O)c2ccccc2C1=O,127%
19,Cn1ccnc1C(=O)/C=C/c1ccc(C(=O)Nc2ccc(F)cc2)cc1,13.1%
20,CCCCCn1sc(=O)n(Cc2ccc(CNC(=O)OCc3ccc4c(Cl)cc(Cl)c(O)c4n3)cc2)c1=O,68.8%
